Assay results as given in PubChem BioAssay AID588689 (Southern Research Specialized Biocontainment Screening …, 2011).
The whole screen tested about 340,000 compounds, of which about 1,000 (0.29%) were called active. Cut-off read from the data, not from the text of the source: inconclusive = inhibition above about 29% without an active follow-up result; inactive = below that. A selection follows. Entries with a potency or affinity are not part of this list.

Biological target: Genome polyprotein (Dengue virus type 2 (strain 16681-PDK53)) (UniProt P29991)
Experiment: flavivirus cap methylation enzyme inhibition – biochemical, confirmation dose response, primary screen (AID 588689)
Conditions: Dengue-2 NS5 methyltransferase capping enzyme assay, at 25 µM, stronger effect = higher value
[1] = measured here: pilot screen replicate inhibition

Row | Structure (SMILES) | inhibition | inhibition [1] [%]
1 | COCCCN(Cc1ccco1)C(=O)CSc1nc2ncccc2[nH]1 | -4.52% (inactive) | –
2 | Cc1oc(-c2ccccc2Cl)nc1CS(=O)CC(=O)NCCCN1CC(C)CC(C)C1 (stereo not drawn) | 2.33% (inactive) | –
3 | COc1ccc(/C=C2\Oc3cc(OCC(=O)N4CC(O)C[C@H]4C(=O)O)ccc3C2=O)cc1OC (stereo partly drawn) | -10.1% (inactive) | –
4 | COc1cccc(/C=C2\Oc3cc(OCC(=O)N4CCC[C@H]4C(=O)O)ccc3C2=O)c1 | 2.17% (inactive) | –
5 | CC(=O)CCS(=O)(=O)c1ccc(Oc2ccc(S(=O)(=O)CCC(C)=O)cc2)cc1 | 3.83% (inactive) | –
6 | Cc1cccc(S(=O)(=O)Nc2nc3ccccc3nc2Nc2cccc(C(=O)O)c2)c1 | 27.7% (inactive) | –
7 | O=C(O)c1cccc(Nc2nc3ccccc3nc2NS(=O)(=O)c2ccccc2)c1 | 19.8% (inactive) | –
8 | O=C(O)c1ccc(Nc2nc3ccccc3nc2NS(=O)(=O)c2cccs2)cc1 | 19.7% (inactive) | –
9 | COc1cccc(Nc2nc3ccccc3nc2NS(=O)(=O)c2cccs2)c1 | 16.4% (inactive) | 3.81
10 | CC(=O)Nc1ccc(S(=O)(=O)Nc2nc3ccccc3nc2Nc2ccccc2)cc1 | -18.8% (inactive) | –
11 | O=C(O)c1cccc(Nc2nc3ccccc3nc2NS(=O)(=O)c2ccc(F)cc2)c1 | 8.81% (inactive) | –
12 | CCc1ccc(/C=C2\SC(=S)N(CCCC(=O)N(CCO)c3ccccc3)C2=O)cc1 | 2.75% (inactive) | –
13 | Cc1ccc(-c2nc3ccccc3[nH]2)cc1NC(=O)c1sc2cc(Cl)ccc2c1Cl | -3.63% (inactive) | –
14 | CCC(C)C(NC(=O)c1ccccc1NC(=O)c1ccccc1)C(=O)O (stereo not drawn) | -1.16% (inactive) | –
15 | O=C(NNC(=O)c1ccccc1-n1cccc1)c1cccc(Cl)c1 | -3.46% (inactive) | –
16 | CCCC(C)NNC(=O)c1cc2ccccc2[nH]1 (stereo not drawn) | 0% (inactive) | –
17 | COc1ccc(Cl)cc1Nc1nc(-c2sc(NC(=O)C(C)(C)C)nc2C)cs1 | -12% (inactive) | –
18 | Cc1ccc(-c2cccc(C3CC=CC4C3C(=O)N(Cc3ccccc3)C4c3cc(C)ccc3F)c2)cc1 (stereo not drawn) | -5.46% (inactive) | –
19 | COc1cc(S(=O)(=O)Nc2cccc(C)c2)ccc1NC(=O)c1ccncc1 | -1.47% (inactive) | –
20 | N#CC1=C(N)C2=CCCC[C@H]2[C@H](c2cccc(F)c2)C1(C#N)C#N | -4.34% (inactive) | –
21 | COc1cc(C=NNc2ccc(S(=O)(=O)Nc3ccccc3C(=O)O)cc2[N+](=O)[O-])ccc1O | 17.4% (inactive) | –
22 | CC(=O)Nc1ccc(C=NNc2ccc(S(=O)(=O)Nc3ccccc3C(=O)O)cc2[N+](=O)[O-])cc1 | 12.4% (inactive) | –

Row | Structure (SMILES) | inhibition | inhibition [1] [%]
23 | COc1ccc(C=NNc2ccc(S(=O)(=O)Nc3ccccc3C(=O)O)cc2[N+](=O)[O-])c(OC)c1 | 17% (inactive) | –
24 | O=C(O)c1ccccc1NS(=O)(=O)c1ccc(NN=Cc2ccccc2F)c([N+](=O)[O-])c1 | 9.54% (inactive) | –
25 | CCOc1ccc(OCC)c(S(=O)(=O)n2cnc(C)c2)c1 | 4.27% (inactive) | –
26 | CC(C)N1CCc2c(sc(NC(=O)c3ccco3)c2C(N)=O)C1 | -17.8% (inactive) | –
27 | O=C(NN=C1CCN(Cc2ccccc2)CC1)c1ccccc1 | -11% (inactive) | –
28 | CSc1nc(N)nc2c1ncn2CC(=O)NCCCc1ccccc1 | -9.58% (inactive) | -1.21
29 | Cc1cc(O)c(C(C)C)cc1N=Cc1cc([N+](=O)[O-])ccc1O | 73.1% (inactive) | –
30 | Cc1cc(O)c(C(C)C)cc1N=Cc1ccccc1O | 73.5% (inactive) | –
31 | CN(C(=O)c1cc(C(=O)N(C)c2ccccc2)cc([N+](=O)[O-])c1)c1ccccc1 | -8.48% (inactive) | –
32 | Cc1oc2ccc(O)cc2c1C(=O)c1ccc(Br)cc1 | 1.53% (inactive) | –
33 | Cc1ccc(C(=O)c2coc3cc([N+](=O)[O-])c(O)c([N+](=O)[O-])c23)cc1 | 8.29% (inactive) | –
34 | COc1ccc(OC)c(C(=O)c2c(C)oc3cc([N+](=O)[O-])c(O)c([N+](=O)[O-])c23)c1 | 25.1% (inactive) | –
35 | Cc1oc2ccc(O)cc2c1C(=O)c1ccc([N+](=O)[O-])cc1 | -2.6% (inactive) | –
36 | CCc1ccc(NC(=O)Cn2ncc3c4ccccc4n(C)c3c2=O)cc1 | -6.09% (inactive) | –
37 | CCCOc1ccc(C(=O)CCC(=O)Nc2ccc(N3CCN(C)CC3)cc2)cc1 | -15.3% (inactive) | –
38 | COC(=O)c1c(NC(=O)/C=C/C(=O)O)sc(C)c1-c1ccc(C)cc1 | -1.47% (inactive) | –
39 | CCOC(=O)c1c(NC(=O)/C=C\C(=O)O)sc(C)c1-c1ccccc1 | -5.1% (inactive) | –
40 | COC(=O)c1c(NC(=O)/C=C/C(=O)O)sc(Cc2ccccc2)c1C | 8.38% (inactive) | –
41 | Cc1sc(NC(=O)/C=C/C(=O)O)c(C(N)=O)c1-c1ccc(C(C)(C)C)cc1 | 15.2% (inactive) | –
42 | COC(=O)c1c(NC(=O)/C=C/C(=O)O)sc(C)c1-c1ccc(C)c(C)c1 | 18.9% (inactive) | –
43 | CCOC(=O)c1c(NC(=O)/C=C/C(=O)O)sc(C)c1-c1ccc(F)cc1 | 23.7% (inactive) | –
44 | CCc1c(C)sc(NC(=O)/C=C/C(=O)O)c1C(N)=O | -7.73% (inactive) | –

Row | Structure (SMILES) | inhibition | inhibition [1] [%]
45 | CCOC(=O)c1c(C)nn(-c2ccc(NC(=O)/C=C/C(=O)O)cc2)c1C | -3.06% (inactive) | –
46 | NC(=O)C1(N2CCCCC2)CCN(C2CC(=O)N(Cc3cccs3)C2=O)CC1 (stereo not drawn) | -7.74% (inactive) | –
47 | O=C(N/N=C/c1ccccc1O)C(=O)Nc1ccccn1 | -0.76% (inactive) | –
48 | CCCn1c(SCc2cc(=O)[nH]c3ccccc23)nc2c1c(=O)n(C)c(=O)n2C | -2.04% (inactive) | -0.155
49 | Cc1ccccc1Cn1c(CN2CCN(C(=O)c3ccco3)CC2)nc2c1c(=O)n(C)c(=O)n2C | -5.56% (inactive) | –
50 | CCc1ccc(NS(=O)(=O)c2ccc3oc(=O)ccc3c2)cc1 | 1.32% (inactive) | 1.83
51 | O=C(NCc1ccccc1)c1cccc(S(=O)(=O)NCc2ccccc2)c1 | -6.73% (inactive) | –
52 | O=C(Nc1ccc(C(F)(F)F)cc1)C1CCCCN1S(=O)(=O)c1ccccc1 (stereo not drawn) | -9.59% (inactive) | –
53 | COc1ccc(-n2nc(C(=O)NCC(=O)N(C)Cc3ccccc3)c3ccccc3c2=O)cc1 | -2.44% (inactive) | –
54 | Cc1ccccc1N1C(=O)C(Cl)=C(N2CCN(c3ccccc3)CC2)C1=O | -3.27% (inactive) | –
55 | Cc1ccccc1N1C(=O)C(Cl)=C(N2CCCCCC2)C1=O | -0.78% (inactive) | –
56 | O=C1C(Cl)=C(N2CCCCCC2)C(=O)N1c1ccccc1Cl | 8.59% (inactive) | –
57 | CCc1ccccc1N1C(=O)c2cccc3c(N4CCOCC4)c([N+](=O)[O-])cc(c23)C1=O | -4.86% (inactive) | –
58 | O=C1C(Cl)=C(N2CCCCC2)C(=O)N1c1ccccc1Cl | 16.1% (inactive) | –
59 | CC1=CC(C)(C)C(C(=O)O)C(C(=O)O)C1 (stereo not drawn) | -2.42% (inactive) | –
60 | CCOC(=O)/C(C#N)=C1/C=C(C)c2ccccc2N1 | -9.35% (inactive) | –
61 | O=C(O)COc1ccc2c(c1)O/C(=C\c1cccs1)C2=O | -8.5% (inactive) | –
62 | O=C(CSc1nncn1-c1ccccc1)N1CCCC1 | -4.17% (inactive) | –
63 | CCc1ccc(NC(=O)C2CCCN(S(=O)(=O)c3ccc4c(c3)CCCN4C(C)=O)C2)cc1 (stereo not drawn) | 2.65% (inactive) | –
64 | CC(C)C(O)P(=O)(OCc1ccccc1)c1ccc(N(C)C)cc1 (stereo not drawn) | 1.35% (inactive) | -3.66
65 | CCOC(=O)C1CCCN1C(=O)c1ccc(OC)c(Br)c1 (stereo not drawn) | 0% (inactive) | –
66 | Cc1[nH]c2ccc(Br)cc2c(=S)c1C/C=C/Cl | 0% (inactive) | –

Row | Structure (SMILES) | inhibition | inhibition [1] [%]
67 | CC(=O)c1coc2c1cc(O)c1ccccc12 | -0.78% (inactive) | –
68 | CC(=O)c1c(C)oc2c1cc(O)c1ccccc12 | -5.41% (inactive) | –
69 | CCN(C(=O)CCN1C(=O)c2ccccc2S1(=O)=O)c1ccccc1 | -2.22% (inactive) | –
70 | COc1ccc(C(=O)N2CCOC2CNC(=O)C(=O)NCc2ccc(C)cc2)cc1 (stereo not drawn) | 1.73% (inactive) | –
71 | CSc1nc(-c2ccccc2)nc(NC(=O)C(C)C)c1C(C)=O | -10.3% (inactive) | –
72 | O=C(NC1CC2CCCC(C1)N2S(=O)(=O)c1ccccc1)c1ccco1 (stereo not drawn) | 1.41% (inactive) | –
73 | CSCC[C@H](NC(=O)c1cccs1)c1nnc2ccccn12 | 5.35% (inactive) | –
74 | COc1ccc(S(=O)(=O)Nc2cc3c(C(C)=O)c(C)oc3c3ccccc23)cc1 | -1.56% (inactive) | –
75 | CCOC(=O)c1c(C)oc2ccc(NS(=O)(=O)c3ccc(C(=O)O)cc3)cc12 | 4.37% (inactive) | –
76 | CC(=O)c1c(C)oc2c1cc(NS(=O)(=O)c1ccc(C(=O)O)cc1)c1ccccc12 | 15.7% (inactive) | –
77 | Cc1oc2c(cc(NS(=O)(=O)c3ccc(F)cc3)c3ccccc32)c1C(=O)O | 11.6% (inactive) | –
78 | O=C(Cn1cnc2ccccc2c1=O)NCC(=O)N1CCN(Cc2ccc3c(c2)OCO3)CC1 | -2.08% (inactive) | –
79 | Cc1cccc(NC(=O)Nc2cnccn2)c1 | -2.65% (inactive) | –
80 | Cn1c(=O)c2c(ncn2CCC(=O)N/N=C/c2cccnc2)n(C)c1=O | 0.78% (inactive) | –
81 | CN1C(=O)N(c2ccc(Cl)cc2)C(C)(O)CC1(C)C (stereo not drawn) | -7.17% (inactive) | –
82 | COc1cc2cccc(OC)c(=O)c2c(O)c1OC | -2.72% (inactive) | –
83 | Oc1cccc2cc3cccc(O)c3c(O)c12 | -2.2% (inactive) | –
84 | O=C(COC(=O)CCC(=O)c1cccs1)NCCc1ccccc1 | 10.1% (inactive) | –
85 | Cc1cccc(NC(=O)c2cccc(NC(=O)c3ccco3)c2)c1 | -3.49% (inactive) | –
86 | Cc1cc(-c2ccccc2)nc2[nH]n(-c3ccccc3)c(=O)c12 | 14.4% (inactive) | –
87 | O=c1c2c(C(F)(F)F)cc(C(F)(F)F)nc2[nH]n1-c1ccccc1 | 12% (inactive) | –
88 | COC(C(=O)Nc1ccccc1C(=O)N1CCOCC1)c1ccccc1 (stereo not drawn) | -4.55% (inactive) | –
